Rows were chosen to be rich in hits. Some 7% of all compounds tested hit in one or more screens of this group.
GCN5L2 inh: inhibitors of human GCN5L2 histone acetyltransferase. Q92830. GCN5L2 HAT assay, ThioGlo1 CoA-SH fluorescence. 390,000 compounds, 0.21% hits. Potency, µM (doses to about 58.9 µM), actives largely listed as inhibitors. AID 504327
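Enzyme at 20nM final was mixed with library compounds for 15 min at room temperature. Peptide H3(1-25) at 75uM, acetyl-CoA at 70uM and ThioGlo1 at 50uM were then added. Plates were read immediately and after 20 min (Ex340nm/Em540nm).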
PLK1 PBD block: inhibitors of human PLK1 polo-box domain binding; P53350; Plk1 PBD binding of FITC phosphopeptide, fluorescence polarization; Potency, µM, hits mostly inhibitors; 360,000 compounds, 2.8% hits; further: series mostly up to about 57 µM; nearly all actives have a fitted effect of over 65% in size
PI5P4Ka inh: PI5P4K alpha (human) kinase inhibition | P48426 | PI5P4Kalpha enzyme, ADP-Glo luminescence, 60 min; hits give low values | max response, % | 330,000 compounds, 1.2% hits | AID 652105; active means max response of -50% or lower; inconclusive means between -30% and -50%; inactive means -30% or higher; further: value at the top dose of about 77 µM
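ADP-Glo luminescence end-point read after a 60 min room-temperature kinase reaction of PI5P4Kalpha plus substrate, initiated with ATP at 5 microM final. Buffer: 0.038 M HEPES pH 7.4, EGTA, 0.1% CHAPS, 5% DMSO.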
HP1b chromo inh: blocks HP1-beta chromodomain binding to methylated histone tails | AlphaScreen HP1-beta / biotin-H3K9me3 peptide binding | Potency, µM (highest dose often 114 µM), actives largely listed as inhibitors | 390,000 compounds, 0.56% hits | P83916; further: nearly all actives have a fitted effect of over 70% in size
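Compound inhibition of the preformed complex between 50 nM HP1-beta and 50 nM biotinylated H3K9me3 peptide was read by AlphaScreen. Buffer was PBS pH 7.4 with 0.01% Tween-20. Incubations ran 30 min at room temperature, with 10 ug/mL donor/acceptor beads.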
JMJD2A Tudor inh: inhibitors of human JMJD2A Tudor domain; O75164; AlphaScreen JMJD2A-Tudor / H3K4me3 peptide binding; Potency, µM (titrated, usually from 114 µM), most hits filed as inhibitors; 390,000 compounds, 4.4% hits; AID 504339; further: nearly all actives have a fitted effect of over 50% in size
BAZ2B inh: inhibitors of human BAZ2B bromodomain. Q9UIF8. AlphaScreen BAZ2B-H3K14Ac peptide displacement. Potency, µM (series often up to 114 µM), actives largely listed as inhibitors. 360,000 compounds, 4.4% hits. AID 504333; further: nearly all actives have a fitted effect of over 60% in size
Target sequence (Q9UIF8 whole entry, looked up): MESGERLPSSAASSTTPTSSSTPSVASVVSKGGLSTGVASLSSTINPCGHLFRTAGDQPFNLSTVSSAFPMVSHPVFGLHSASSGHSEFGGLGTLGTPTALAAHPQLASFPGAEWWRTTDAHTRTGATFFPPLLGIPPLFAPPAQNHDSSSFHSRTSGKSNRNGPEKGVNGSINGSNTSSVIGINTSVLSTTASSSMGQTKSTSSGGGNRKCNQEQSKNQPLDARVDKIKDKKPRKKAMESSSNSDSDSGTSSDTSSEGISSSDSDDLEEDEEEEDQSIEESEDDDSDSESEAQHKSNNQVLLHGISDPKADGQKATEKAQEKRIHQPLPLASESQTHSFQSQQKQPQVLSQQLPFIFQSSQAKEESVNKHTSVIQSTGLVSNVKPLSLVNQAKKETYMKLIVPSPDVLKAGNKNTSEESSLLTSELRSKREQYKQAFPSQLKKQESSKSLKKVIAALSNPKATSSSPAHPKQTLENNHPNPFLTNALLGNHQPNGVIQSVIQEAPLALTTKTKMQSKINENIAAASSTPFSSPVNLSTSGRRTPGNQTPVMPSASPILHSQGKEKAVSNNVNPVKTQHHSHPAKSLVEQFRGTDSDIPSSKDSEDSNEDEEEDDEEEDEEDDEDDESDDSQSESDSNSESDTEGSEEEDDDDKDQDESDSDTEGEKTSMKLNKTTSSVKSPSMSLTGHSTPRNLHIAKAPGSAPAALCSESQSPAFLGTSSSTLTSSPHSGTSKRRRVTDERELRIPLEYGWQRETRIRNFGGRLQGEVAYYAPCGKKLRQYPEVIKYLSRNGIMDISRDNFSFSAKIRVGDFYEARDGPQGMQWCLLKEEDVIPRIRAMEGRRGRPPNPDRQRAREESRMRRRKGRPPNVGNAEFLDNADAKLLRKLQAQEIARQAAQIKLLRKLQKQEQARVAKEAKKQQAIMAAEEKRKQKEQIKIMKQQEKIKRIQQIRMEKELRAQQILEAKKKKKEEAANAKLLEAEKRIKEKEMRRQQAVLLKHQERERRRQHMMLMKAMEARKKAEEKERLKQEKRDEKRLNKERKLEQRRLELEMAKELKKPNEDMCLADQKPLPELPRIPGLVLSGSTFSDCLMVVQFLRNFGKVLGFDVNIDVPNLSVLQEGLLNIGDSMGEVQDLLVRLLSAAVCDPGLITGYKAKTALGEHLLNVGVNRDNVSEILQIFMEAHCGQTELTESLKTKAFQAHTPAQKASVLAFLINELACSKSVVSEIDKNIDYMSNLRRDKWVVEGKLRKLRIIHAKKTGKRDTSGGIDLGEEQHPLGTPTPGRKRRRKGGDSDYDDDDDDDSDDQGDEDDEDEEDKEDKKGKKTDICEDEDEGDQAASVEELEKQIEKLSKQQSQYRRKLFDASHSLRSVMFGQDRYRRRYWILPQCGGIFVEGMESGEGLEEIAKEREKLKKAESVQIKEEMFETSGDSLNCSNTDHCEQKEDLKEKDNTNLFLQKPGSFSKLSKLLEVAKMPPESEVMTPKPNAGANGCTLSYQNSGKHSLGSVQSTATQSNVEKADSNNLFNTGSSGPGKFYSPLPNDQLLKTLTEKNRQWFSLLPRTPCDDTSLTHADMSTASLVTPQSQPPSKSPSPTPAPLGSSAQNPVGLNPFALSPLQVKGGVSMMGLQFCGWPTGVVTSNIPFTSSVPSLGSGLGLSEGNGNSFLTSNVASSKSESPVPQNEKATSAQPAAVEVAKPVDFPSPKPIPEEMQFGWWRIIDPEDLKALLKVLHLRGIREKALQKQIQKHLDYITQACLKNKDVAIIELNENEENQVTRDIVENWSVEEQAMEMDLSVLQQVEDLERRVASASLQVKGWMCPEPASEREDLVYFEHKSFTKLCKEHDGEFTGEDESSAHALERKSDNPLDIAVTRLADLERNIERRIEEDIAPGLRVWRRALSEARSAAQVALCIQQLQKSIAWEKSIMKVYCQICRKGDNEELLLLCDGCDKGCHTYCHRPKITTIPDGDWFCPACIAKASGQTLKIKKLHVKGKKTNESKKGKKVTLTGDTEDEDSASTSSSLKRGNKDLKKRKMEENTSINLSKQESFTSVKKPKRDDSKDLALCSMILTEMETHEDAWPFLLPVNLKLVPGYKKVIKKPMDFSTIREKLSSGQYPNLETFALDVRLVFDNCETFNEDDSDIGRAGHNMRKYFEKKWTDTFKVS
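BAZ2B (50 nM) with biotin-H3(5-23)K14Ac peptide (50 nM) in PBS pH 7.4, 0.01% Tween-20, preformed 30 min, then compound 30 min at room temperature; top concentration 110uM. AlphaScreen streptavidin donor/nickel chelate acceptor beads (10 ug/mL final), 20 min dark, signal read.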
Numbers stand for hits; ! = not confirmed by another sample; [ ] = dose if it differs, or a comment. Unless noted, the call rests on the fitted dose curve; in most records, active means well fitted curve in the direction sought with a large enough effect; inconclusive means small, poorly fitted or top-dose-only effect, or another doubt; inactive means no such curve, though single readings can be large; an effect the other way counts as inactive or inconclusive.

What do the screens show for `COC(=O)[C@@]1(Cc2ccc(OC)cc2)[C@H]2c3cc(C(=O)N4CCCC4)n(Cc4ccc(C)o4)c3C[C@H]2CN1C(=O)c1ccccc1`?
GCN5L2 inh: inactive; BAZ2B inh: 40µM

Results for NNc1nc(C(F)(F)F)nc2ccccc12 ?
GCN5L2 inh: inactive; PLK1 PBD block: inactive; PI5P4Ka inh: inactive; HP1b chromo inh: inactive; JMJD2A Tudor inh: inactive; BAZ2B inh: inactive

What do the screens show for `COCCNC(=S)NNc1cccc(C(=O)O)c1`?
GCN5L2 inh: inactive; PLK1 PBD block: 21µM; PI5P4Ka inh: inactive; HP1b chromo inh: inconclusive; JMJD2A Tudor inh: 10µM

Results for CC(=O)Nc1ccc(-c2csc(NCc3ccco3)n2)cc1 ?
GCN5L2 inh: inactive; PLK1 PBD block: inconclusive; PI5P4Ka inh: inactive; HP1b chromo inh: inactive; JMJD2A Tudor inh: inconclusive; BAZ2B inh: inactive

What do the screens show for `O=c1[nH]c2cccc(Cl)c2c2ccccc12`?
PLK1 PBD block: inactive; PI5P4Ka inh: inactive

How did COc1ccc(NC(=O)/C(C#N)=C\c2ccc(OCc3ccc(C(=O)O)cc3)c(OC)c2)cc1 do in these assays?
GCN5L2 inh: inconclusive; PLK1 PBD block: inconclusive; PI5P4Ka inh: inactive; HP1b chromo inh: inconclusive; JMJD2A Tudor inh: inconclusive; BAZ2B inh: inconclusive

What do the screens show for `O=C1CCCN1CCCNCC(=O)N1c2ccccc2Sc2ccccc21`?
GCN5L2 inh: inactive; PLK1 PBD block: inactive; PI5P4Ka inh: inactive; HP1b chromo inh: inconclusive; JMJD2A Tudor inh: 10µM; BAZ2B inh: 22.4µM

Results for Cc1cc(C)cc(N=c2c([N+](=O)[O-])nn(-c3cccc(Cl)c3)n2O)c1 ?
GCN5L2 inh: inactive[0.501 µM]; PLK1 PBD block: inactive; HP1b chromo inh: inactive; JMJD2A Tudor inh: inconclusive; BAZ2B inh: inconclusive

Results for CC(C)CC(=O)NCC1(N(C)C)CCCCC1 ?
GCN5L2 inh: inactive; HP1b chromo inh: inactive; JMJD2A Tudor inh: inactive; BAZ2B inh: inactive

How did CCCCn1c(N)c(N(CC(C)C)C(=O)c2cc(S(=O)(=O)N3CCOCC3)ccc2Cl)c(=O)[nH]c1=O do in these assays?
GCN5L2 inh: inactive; PLK1 PBD block: inactive; PI5P4Ka inh: inactive; HP1b chromo inh: inactive; JMJD2A Tudor inh: inactive; BAZ2B inh: inactive

How did COc1cc2nc(CN3CCC(Cc4ccccc4)CC3)[nH]c(=O)c2cc1OC do in these assays?
GCN5L2 inh: inactive; PLK1 PBD block: inactive; PI5P4Ka inh: inactive; HP1b chromo inh: inactive; JMJD2A Tudor inh: inactive; BAZ2B inh: inactive

What do the screens show for `O=C(COC(=O)c1ccccc1Nc1cccc(C(F)(F)F)c1)NCc1ccco1`?
GCN5L2 inh: inactive; PLK1 PBD block: inactive; PI5P4Ka inh: inconclusive; HP1b chromo inh: inconclusive; JMJD2A Tudor inh: 56.2µM; BAZ2B inh: 44.7µM

Results for CCCn1c(SCC(=O)N2CCCC(C)C2)nnc1-c1cccnc1 (stereo unspecified) ?
GCN5L2 inh: inconclusive; PLK1 PBD block: 29.9µM; PI5P4Ka inh: inactive; HP1b chromo inh: inactive; JMJD2A Tudor inh: inconclusive; BAZ2B inh: inactive

Results for COc1ccc(Cn2c(=O)[nH]c3cc(C(=O)NCCCN4CCCCCC4)ccc3c2=O)cc1 ?
GCN5L2 inh: inactive; PLK1 PBD block: inactive; PI5P4Ka inh: inactive; HP1b chromo inh: inactive; JMJD2A Tudor inh: 14µM; BAZ2B inh: inactive

What do the screens show for `CCOC(=O)CC(=O)CSc1nc2c(cc1C#N)CCCCC2`?
GCN5L2 inh: inactive; PLK1 PBD block: 24µM; PI5P4Ka inh: inactive; HP1b chromo inh: inactive; JMJD2A Tudor inh: 50µM; BAZ2B inh: inactive

How did COc1ccc(/C=C2\C(=O)N(c3c(Cl)cc(Cl)cc3Cl)N=C2NC(=O)c2cccc([N+](=O)[O-])c2)cc1 do in these assays?
GCN5L2 inh: inconclusive; PLK1 PBD block: 0.75µM; PI5P4Ka inh: inactive; HP1b chromo inh: inconclusive; JMJD2A Tudor inh: inconclusive; BAZ2B inh: inconclusive

What do the screens show for `Cc1ccc(S(=O)(=O)N(C)C)cc1NC(=S)Nc1cccc2ccccc12`?
GCN5L2 inh: inactive; PLK1 PBD block: 15µM; PI5P4Ka inh: inactive; HP1b chromo inh: inactive; JMJD2A Tudor inh: inactive; BAZ2B inh: inactive

Results for Cc1nccc(-c2cccc(NC(=O)c3ccccc3Cl)c2)n1 ?
GCN5L2 inh: inactive; PLK1 PBD block: inactive; PI5P4Ka inh: inactive; HP1b chromo inh: inactive; JMJD2A Tudor inh: inactive; BAZ2B inh: inactive

What do the screens show for `COc1ccc(NC2=C(NC(C)=O)C(=O)c3ccccc3C2=O)cc1`?
GCN5L2 inh: inactive; PLK1 PBD block: inactive; PI5P4Ka inh: inactive; HP1b chromo inh: inconclusive; JMJD2A Tudor inh: inactive; BAZ2B inh: inconclusive

How did COc1ccccc1NC(=O)CSc1nc2c(oc3ccccc32)c(=O)n1-c1ccc(C)cc1 do in these assays?
GCN5L2 inh: inactive; HP1b chromo inh: inactive; JMJD2A Tudor inh: inactive; BAZ2B inh: inactive

Results for Cc1ccc(OCCn2cc(C(=S)N3CCCC3)c3ccccc32)cc1C ?
GCN5L2 inh: inactive; PLK1 PBD block: 2.99µM; PI5P4Ka inh: inconclusive; HP1b chromo inh: inactive; JMJD2A Tudor inh: inconclusive; BAZ2B inh: inactive

What do the screens show for `C=CCn1c(SCC(=O)Nc2cc(NC(C)=O)ccc2OC)nnc1-c1ccccn1`?
GCN5L2 inh: inactive; PLK1 PBD block: inactive; PI5P4Ka inh: inactive; HP1b chromo inh: inactive; JMJD2A Tudor inh: inconclusive; BAZ2B inh: 79µM

Results for O=C(Nc1nc(-c2ccccc2)cs1)c1cccnc1 ?
GCN5L2 inh: inactive; PLK1 PBD block: inactive; HP1b chromo inh: inactive; JMJD2A Tudor inh: inactive; BAZ2B inh: inactive

How did CCOc1ccccc1NC(=O)COC(=O)C1CC(=O)N(c2c(C)cccc2C)C1 (stereo unspecified) do in these assays?
GCN5L2 inh: inactive; PLK1 PBD block: inactive; PI5P4Ka inh: inactive; HP1b chromo inh: inactive; JMJD2A Tudor inh: inactive; BAZ2B inh: inactive

What do the screens show for `COc1ccc(CN2CCN(C(=O)c3ccco3)CC2)cc1OCc1ccccc1`?
GCN5L2 inh: inactive; PLK1 PBD block: inactive; PI5P4Ka inh: inactive; HP1b chromo inh: inconclusive; JMJD2A Tudor inh: inconclusive; BAZ2B inh: 56.2µM

Results for COc1ccc(-c2cc(-c3ccco3)[nH]c(=O)c2C#N)cc1 ?
GCN5L2 inh: inactive; PLK1 PBD block: inactive; PI5P4Ka inh: inactive; HP1b chromo inh: inactive; JMJD2A Tudor inh: inconclusive; BAZ2B inh: 56.2µM

Results for Cc1ccc(C)c(N2CCN(CCCNC(=O)Cn3c(-c4cccs4)cc4ccccc43)CC2)c1 ?
GCN5L2 inh: inactive; HP1b chromo inh: inactive; JMJD2A Tudor inh: inconclusive; BAZ2B inh: 35µM

What do the screens show for `CC(=O)Nc1ccc(S(=O)(=O)Nc2ccc(S(=O)(=O)Nc3ncccn3)cc2)cc1`?
GCN5L2 inh: inactive; PLK1 PBD block: inactive; PI5P4Ka inh: inactive; HP1b chromo inh: inactive; JMJD2A Tudor inh: inactive; BAZ2B inh: inactive

Results for COc1ccc(C2Nc3ccccc3C(=O)N2Cc2ccco2)cc1COc1ccc(NC(C)=O)cc1 (stereo unspecified) ?
GCN5L2 inh: inactive; PLK1 PBD block: inactive; PI5P4Ka inh: inactive; HP1b chromo inh: inactive; JMJD2A Tudor inh: 89.1µM!; BAZ2B inh: inactive

Screens from PubChem BioAssay.
